Rows were chosen to be rich in hits. Some 2.5% of all compounds tested hit in one or more screens of this group.
MEKK2mut PB1 HTS: signal of MEK5 binding to mutant human MEKK2 PB1 domain | bead flow cytometry, Alexa488-MEK5 binding to MEKK2 mutant | percent response, % at 10 µM | 0.35% of 290,000 active; in the data active = percent response above about 24%, passing the limit was not always enough
MEKK2wt PB1 HTS: raises or lowers MEK5 binding to wildtype human MEKK2 PB1 domain; Q9Y2U5; bead flow cytometry, Alexa488-MEK5 binding to MEKK2 WT; actives lie on both sides; binding response (% of control), % at 10 µM; 1.1% of 290,000 active; AID 1531; in the data active = binding response below about 67% or above about 130%
MEKK3 PB1 HTS: raises or lowers MEK5 binding to the human MEKK3 PB1 domain; bead-based flow cytometry, Alexa488-MEK5 binding to MEKK3; actives lie on both sides; 0 = blocked by unlabeled MEK5, 100 = vehicle; 1.4% of 290,000 active; Q99759; binding response (% of control), % at 10 µM; AID 1529;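 active = binding response more than 3 SD above or below the average of its plate-row segment, actives on both sides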;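 also: Alexa488 bead fluorescence after subtracting the streptavidin-only scavenger bead signal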
Target sequence (Q99759 whole entry, looked up, the tested form may be a part): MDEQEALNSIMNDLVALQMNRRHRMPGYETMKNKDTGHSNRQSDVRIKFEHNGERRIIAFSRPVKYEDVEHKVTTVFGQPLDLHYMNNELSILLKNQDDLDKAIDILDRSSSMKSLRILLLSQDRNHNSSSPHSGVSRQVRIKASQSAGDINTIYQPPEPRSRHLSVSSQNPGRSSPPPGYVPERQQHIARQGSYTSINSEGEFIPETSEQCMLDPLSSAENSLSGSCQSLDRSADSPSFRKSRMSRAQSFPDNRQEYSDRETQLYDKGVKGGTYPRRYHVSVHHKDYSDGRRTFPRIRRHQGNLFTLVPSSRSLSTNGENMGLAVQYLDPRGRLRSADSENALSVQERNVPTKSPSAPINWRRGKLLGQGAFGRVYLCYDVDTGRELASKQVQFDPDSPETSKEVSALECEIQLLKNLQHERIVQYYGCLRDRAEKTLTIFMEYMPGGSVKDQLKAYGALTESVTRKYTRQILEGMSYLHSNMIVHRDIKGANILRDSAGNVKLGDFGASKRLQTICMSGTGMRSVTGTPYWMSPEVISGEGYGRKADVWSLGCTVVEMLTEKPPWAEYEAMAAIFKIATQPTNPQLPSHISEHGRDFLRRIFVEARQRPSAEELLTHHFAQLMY
GRK2 inh: human GRK2 inhibition via aptamer displacement; AID 488847; inhibition of aptamer binding, % at 10 µM; 0.59% of 330,000 active; bead flow cytometry, FAM-aptamer displacement from GRK2;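 active = inhibition of aptamer binding above 40%, roughly 3 SD of noise, on plates passing a quality check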;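 also: median bead fluorescence of bound FAM aptamer so fluorescent compounds give negative values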
GRK2 inh confirm: confirmation of human GRK2 inhibitors displacing RNA aptamer. shares compounds with GRK2 inh. bead-bound GRK2, FAM-aptamer displacement, flow cytometry. aptamer displacement, % at 10 µM. 4% of 2,000 active;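 active = aptamer displacement above 40%, near three times the noise of non-fluorescent compounds, on plates passing quality checks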;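 also: negative values mostly reflect intrinsic compound fluorescence rather than true enhancement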
Aptamer quench SP: aptamer fluorescence quenching in GRK2 counter-screen. shares compounds with GRK2 inh. Carboxyfluorescein RNA aptamer on beads, flow cytometry quenching; active compounds read low. fluorescence response (% of DMSO), % at 10 µM. 2,000 tested, under 10 active. AID 504580;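 active = compounds that quench the bead-bound fluorescent RNA probe, cutting fluorescence to under half of the solvent control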;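 also: counterscreen run without GRK2 so only probe quenching by compound is measured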
GRK2 confirm 2: human GRK2 inhibition confirmation, cherry pick 2; bead-bound GRK2, FAM-aptamer displacement, flow cytometry; shares compounds with GRK2 inh; inhibition of aptamer binding, % at 10 µM; 360 tested, under 10 active; AID 504782;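 active = inhibition of aptamer binding above 40%, about triple the noise seen with nonglowing compounds, on plates passing quality control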;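 also: negative values mostly come from compounds that fluoresce themselves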
FAM quench SP: aptamer fluorescence quenching in GRK2 counter-screen; shares compounds with GRK2 inh; fluorescence response vs DMSO, % at 10 µM; carboxyfluorescein RNA aptamer beads, flow cytometry quenching; active compounds read low; 360 tested, under 10 active;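 active = response vs DMSO under 50%, meaning signal dropped by over half, treated as fluorescence quencher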;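 also: labelled aptamer on streptavidin beads without GRK2 as a quench counter-screen; 100% = bead fluorescence of DMSO wells and lower means quenching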
Starred values were filed as active, the others as inactive; . = no result given.

SMILES | MEKK2mut PB1 HTS | MEKK2wt PB1 HTS | MEKK3 PB1 HTS | GRK2 inh | GRK2 inh confirm | Aptamer quench SP | others
COc1cc(NC(=O)c2ccccc2)c(OC)cc1Cl | 9 | 102 | 114 | 2 | . | .
COC(=O)c1cc(C#N)c(Oc2ccc(OC)cc2)nc1C | -9 | 99 | 106 | 1 | . | .
CC[n+]1ccc(C[n+]2ccccc2)c2ccccc21 | -1 | 97 | 102 | 54* | 3 | 95
Cc1nn(-c2ccc(Cl)cc2)c(=O)c2ccccc12 | 7 | 107 | 103 | 96* | 2 | 97
Cc1cccc(C(C)C)c1NC(=O)COC(=O)CN1C(=O)C2CC=CCC2C1=O (stereo not drawn) | . | . | . | 2 | . | .
CCN1CCN(Cc2ccc(NC(=O)c3ccc(C)c(NC(=O)c4ccno4)c3)cc2C(F)(F)F)CC1 | 7 | 96 | 95 | 0 | . | .
O=C(NCCc1ccc(F)cc1)c1cccc2c1C(=O)c1ccc(N3CCC(Cc4ccccc4)CC3)cc1S2(=O)=O | . | . | . | 5 | 2 | 109
O=C(CSc1nc2cc(Cl)ccc2s1)N1CCN(C(=O)c2ccco2)CC1 | 4 | 102 | 105 | 0 | . | .
O=C(CCCN1C(=O)c2ccccc2C1=O)Nc1nncs1 | 1 | 101 | 100 | 1 | . | .
OC(CNC1CCCCCC1)COc1cccc2ccccc12 (stereo not drawn) | 11 | 123 | 101 | 52* | -5 | 95
Cc1cc(Cl)ccc1N(CC(=O)N=Nc1c(O)[nH]c2ccccc12)S(C)(=O)=O | -3 | 94 | 100 | 0 | . | .
Cn1c(CSCc2ccccc2)nnc1SCC(=O)Nc1nccs1 | -5 | 96 | 82 | 50* | -2 | 96
COc1ccccc1OCC(=O)NCc1n[nH]c(=O)c2ccccc12 | . | . | . | 0 | . | .
CC(C)Cc1ccc(CN2CCCC(NC(=O)c3cnc4ccccn4c3=O)C2)cc1 (stereo not drawn) | 5 | 114 | 102 | 0 | . | .
CCNC(=S)N/N=C/c1ccc(OCC(=O)Nc2ccc(OC)cc2)c(OC)c1 | 1 | 102 | 103 | 4 | . | .
COc1cccc(OC)c1C(=O)OCC(=O)NCC(C)C | -11 | 88 | 100 | 96* | -3 | 95
CC(=O)Oc1ccc2c(=O)c(-c3ccccc3)coc2c1 | -10 | 93 | 104 | 38 | 1 | 93
Cc1ccsc1C(=O)N1CCCC(CO)(Cc2ccccc2)C1 (stereo not drawn) | 4 | 102 | 101 | 45* | . | . | GRK2 confirm 2=-9;FAM quench SP=98
OCCC1CN(Cc2nc3c(s2)CCCC3)CCN1Cc1ccccc1 (stereo not drawn) | -1 | 100 | 104 | 0 | . | .
COc1ccc(S(=O)(=O)N(C)C)cc1NC(=O)CSC(C)C(=O)Nc1cc(C)on1 (stereo not drawn) | . | . | . | 2 | . | .
CSc1nc2sc3c(c2c(=O)n1C)CCC3 | 1 | 109 | 104 | 1 | . | . | GRK2 confirm 2=-69;FAM quench SP=98
O=C(CCN1C(=O)c2ccccc2C1=O)Nn1cnnc1 | -3 | 96 | 96 | 52* | 2 | 94
O=C(CN1CCOCC1)NCc1ccc(F)cc1 | 0 | 101 | 101 | 0 | . | .
CN(Cc1cccc(C(F)(F)F)c1)C(=O)C1CCC(=O)N(CC2CCCCC2)C1 (stereo not drawn) | -2 | 99 | 97 | 0 | . | .
O=c1[nH]cnc2onc(-c3ccc(F)cc3)c12 | 4 | 107 | 104 | 12 | 1 | 95
SMILES | MEKK2mut PB1 HTS | MEKK2wt PB1 HTS | MEKK3 PB1 HTS | GRK2 inh | GRK2 inh confirm | Aptamer quench SP | others
CCOc1cc(N2CCOCC2)c(OCC)cc1NC(=O)c1cccc(S(=O)(=O)N2CCOCC2)c1 | . | . | . | 30 | 1 | 97
Cn1ncn2c(=O)c3c(nc12)-c1ccccc1CC31CCCC1 | 1 | 96 | 97 | 1 | . | .
CCOC(=O)c1nn(-c2sc(C(=O)OC)c(C)c2C(=O)OC)cc1O | 2 | 98 | 101 | 8 | . | .
CC(C)CCn1c(COc2ccccc2)n[nH]c1=S | -4 | 98 | 101 | 53* | -8 | 106
CC1CCC(C(C)C)C(OC(=O)COC(=O)c2ccc(N)cc2)C1 (stereo not drawn) | 8 | 115 | 100 | 3 | . | .
Brc1cccc(Nc2nc(-c3cccnc3)cs2)c1 | 1 | 108 | 109 | 2 | . | .
Cc1cccc(N(CC(N)=O)S(C)(=O)=O)c1C | -1 | 97 | 101 | 23 | 2 | 97
CCCCOc1ccc(-c2cnc3ccccc3n2)cc1 | -1 | 98 | 119 | 0 | . | .
Oc1[nH]c2ccccc2c1C1=NCCCC1 | 8 | 106 | 91 | 0 | . | .
CC1(C)NC(=O)N(CC(=O)Nc2ccc(-n3cnnn3)cc2)C1=O | . | . | . | 28 | 2 | 95
CCSc1ccccc1-c1nc(-c2ccncc2)no1 | 4 | 102 | 100 | 1 | . | .
CCn1ccnc1CNC(=O)c1ccc(OC2CCN(C(=O)COC)CC2)cc1 | -1 | 97 | 98 | 0 | 3 | 97
C#CCOCCOCCOCCNc1nc(N2CCN(C(=O)[C@H](Cc3ccc(O)cc3)n3cc([C@@H](N)C(C)CC)nn3)CC2)nc(N2CCN(C(=O)[C@H](CCCCN)n3cc([C@@H](N)CC(C)C)nn3)CC2)n1 (stereo partly drawn) | 19 | 137 | 101 | 0 | . | .
O=C(Nc1ccc(Nc2ccccc2)cc1)c1ccccc1 | . | . | . | 100* | 5 | 93
CCC(C)NC(=O)Cn1cnc2sc(C)cc2c1=O (stereo not drawn) | -1 | 100 | 97 | 43* | 1 | 100
Cc1ccccc1C(=O)NNc1ncnc2c1cnn2C | -4 | 96 | 92 | 2 | . | .
O=C(c1ccc(=O)oc1)N1CCOCC1 | . | . | . | 87* | 35 | 110
COc1ccc(C(=O)COC(=O)/C=C/c2ccco2)cc1F | . | . | . | 7 | . | .
